“And” between values parts separate entries of the source, which are not always exact repeats. Identical values can stand only once. The panel holds about 83,000 compounds, 20% with a hit somewhere; the sample as a whole holds those more often.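 Activity criterion: percent growth below 10, measured after cells in 96-well plates were exposed to a single compound concentration for 48 hours.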 The source made the active and inactive calls.
These molecules were tested on MDA-MB-468 breast (assay: NCI-60 one-dose screen, 48 h (100 = growth as untreated, 0 = no growth, -100 = all killed)). Details: 10 µM unless noted.
With `O=C(Nc1ccc2c(c1)OCCO2)C(=O)c1c[nH]c2ccccc12` the growth was -0.365% (active). In the case of `Cc1nn(-c2ccccc2)c(N2CCOCC2)c1/C=N/N=c1\sc2ccccc2n1C`, the growth is reported as 71.6% (inactive). With `CCOC(=O)C(CNc1ccccc1)C(=O)OCC` the growth was 93.3% (inactive). `COC1=CC(c2ccc[nH]2)=N/C1=C\c1[nH]c(C)c(C(=O)CCCCC(=O)NCc2ccccc2)c1C` was tested, and the growth was 4.21% (active). For `Nc1c(C(=O)C[C@@H](N)CO)ccc2c1C(=O)CCO2`, the growth was -14.1% (active). For `CSc1nnc(C2=CC(=O)c3ccccc3C2=O)n1-c1ccccc1`, the growth was 82.6% (inactive). For `CCn1nc(C#Cc2c(C)ccc3c(Nc4ccc(Cl)cc4)nccc23)c2c(N)ncnc21`, the growth was 27.1% (inactive). `COC(=O)[C@]12CC[C@@H](C)[C@H](C)[C@@H]1C1=CC[C@@H]3[C@@]4(C)C(C=O)=C[C@@](C)(COC(=O)/C=C/c5ccccc5)[C@@H]4[C@H](O)C[C@@]3(C)[C@]1(C)CC2` was tested, and the growth was 14.9% (inactive). In the case of `Cn1c(N)c(N=O)c(=O)n(C)c1=O`, the growth is reported as 122% (inactive) and 112% (inactive). `COc1ccc(C(=O)C(O)c2ccc(OC)cc2)cc1` (centres undefined) was tested, and the growth was 101% (inactive) and 96.3% (inactive). In the case of `C=C1C(=O)O[C@H]2[C@H]1CC/C(COC(=O)OCCCCCOC(=O)OC/C1=C/CC[C@@]3(C)O[C@H]3[C@H]3OC(=O)C(=C)[C@@H]3CC1)=C\CC[C@@]1(C)O[C@@H]21`, the growth is reported as -38.5% (active). In the case of `O=C(c1ccc(Cl)cc1)C1[C@H](c2ccc(Cl)cc2)[C@@H](c2ccccc2)NC12C(=O)Nc1ccc(Br)cc12` (some centres undefined), the growth is reported as 45.8% (inactive). `O=C(O)c1cn(C2CC2)c2cc(N3CCN(C(=O)C[n+]4cccc5ccccc54)CC3)c(F)cc2c1=O` was tested, and the growth was 71.4% (inactive). In the case of `COc1nc2ccccc2cc1-c1nc2c(cnn2-c2ccc(Br)cc2)c(=O)[nH]1`, the growth is reported as 5.52% (active). In the case of `O=c1c2c(O)cccc2oc2c3c(cc(O)c12)O[C@H]1OC=C[C@@H]31`, the growth is reported as 30.2% (inactive). `COc1ccc(NC(=O)CSc2nnc(-c3cc(-c4ccccc4)nc4ccccc34)n2-c2ccccc2)cc1` was tested, and the growth was 97.3% (inactive). For `N[C@@H](Cc1ccccc1)[C@@H](O)C(=O)NCc1ccc(F)cc1`, the growth was 114% (inactive). In the case of `Cc1cc(Nc2ncnc3ccc(NC4=NC(C)(C)CO4)cc23)ccc1Oc1ccn2ncnc2c1`, the growth is reported as -60.6% (active). In the case of `CN(C)CCCOc1c(Br)cc(/C=C/C(=O)N(C)CCc2cc(Br)c(OCCCN(C)C)c(Br)c2)cc1Br`, the growth is reported as 91.4% (inactive). With `CCc1nc2ccccc2[nH]1` the growth was 109% (inactive). In the case of `CC1(C)CN(c2cnc(C(=O)Nc3cc(F)cc4cccnc34)cn2)CCN1`, the growth is reported as 17.8% (inactive). For `CSc1ccc2c(c1)C(N1CCN(C)CC1)Cc1ccccc1S2` (centres undefined), the growth was -66.4% (active). For `O=C(CCCCCCN1CC(=O)N2[C@@H](c3cc(F)cc(F)c3)c3[nH]c4ccccc4c3C[C@H]2C1=O)NO`, the growth was 50.4% (inactive). In the case of `O=C(N/N=C\c1cc(Cl)ccc1[N+](=O)[O-])c1ccco1`, the growth is reported as 58.5% (inactive).
